Here are results for one compound from ChEMBL document CHEMBL1961873, “Compounds: GSK PKIS; Assays: Nanosyn kinase panel” (2012).

The target of assay [1] is Sphingosine kinase 1 (Homo sapiens) (UniProt Q9NYA1). The settings on record: at 1 µM.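 Also: mean SPHK1 inhibition value reported from the GSK PKIS kinase panel screen.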
For assay [2], the target named is T1, Sphingosine kinase 2 (Homo sapiens) (UniProt Q9NRA0).
T1 sequence (whole entry): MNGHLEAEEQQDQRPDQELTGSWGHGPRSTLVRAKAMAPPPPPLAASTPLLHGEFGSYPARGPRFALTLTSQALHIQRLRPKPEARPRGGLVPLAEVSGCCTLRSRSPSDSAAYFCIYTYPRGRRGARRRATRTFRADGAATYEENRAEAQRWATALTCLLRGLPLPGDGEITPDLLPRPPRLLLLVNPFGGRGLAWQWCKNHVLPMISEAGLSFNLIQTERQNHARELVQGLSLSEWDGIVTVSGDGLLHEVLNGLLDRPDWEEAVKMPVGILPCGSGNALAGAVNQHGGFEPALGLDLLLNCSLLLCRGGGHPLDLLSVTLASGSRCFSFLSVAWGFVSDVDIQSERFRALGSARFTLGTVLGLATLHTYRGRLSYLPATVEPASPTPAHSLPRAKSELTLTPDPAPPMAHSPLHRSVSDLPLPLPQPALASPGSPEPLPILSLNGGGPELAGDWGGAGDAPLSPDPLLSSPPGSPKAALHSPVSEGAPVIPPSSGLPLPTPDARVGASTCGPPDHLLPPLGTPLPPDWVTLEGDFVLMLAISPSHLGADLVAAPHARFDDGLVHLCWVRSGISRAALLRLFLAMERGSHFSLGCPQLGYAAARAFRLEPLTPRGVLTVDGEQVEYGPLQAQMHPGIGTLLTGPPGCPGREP
Conditions: at 0.1 µM.

Assay [3] deals with T1, Sphingosine kinase 2 (Homo sapiens). The settings on record: at 1 µM.
Assay [4] concerns the target Casein kinase II subunit alpha (Homo sapiens) (UniProt P68400). Conditions: at 0.1 µM.
The target is the same in assay [5]. The settings on record: at 1 µM.
The target in assay [6] is T2, Inhibitor of nuclear factor kappa-B kinase subunit alpha (Homo sapiens) (UniProt O15111).
T2 sequence (whole entry): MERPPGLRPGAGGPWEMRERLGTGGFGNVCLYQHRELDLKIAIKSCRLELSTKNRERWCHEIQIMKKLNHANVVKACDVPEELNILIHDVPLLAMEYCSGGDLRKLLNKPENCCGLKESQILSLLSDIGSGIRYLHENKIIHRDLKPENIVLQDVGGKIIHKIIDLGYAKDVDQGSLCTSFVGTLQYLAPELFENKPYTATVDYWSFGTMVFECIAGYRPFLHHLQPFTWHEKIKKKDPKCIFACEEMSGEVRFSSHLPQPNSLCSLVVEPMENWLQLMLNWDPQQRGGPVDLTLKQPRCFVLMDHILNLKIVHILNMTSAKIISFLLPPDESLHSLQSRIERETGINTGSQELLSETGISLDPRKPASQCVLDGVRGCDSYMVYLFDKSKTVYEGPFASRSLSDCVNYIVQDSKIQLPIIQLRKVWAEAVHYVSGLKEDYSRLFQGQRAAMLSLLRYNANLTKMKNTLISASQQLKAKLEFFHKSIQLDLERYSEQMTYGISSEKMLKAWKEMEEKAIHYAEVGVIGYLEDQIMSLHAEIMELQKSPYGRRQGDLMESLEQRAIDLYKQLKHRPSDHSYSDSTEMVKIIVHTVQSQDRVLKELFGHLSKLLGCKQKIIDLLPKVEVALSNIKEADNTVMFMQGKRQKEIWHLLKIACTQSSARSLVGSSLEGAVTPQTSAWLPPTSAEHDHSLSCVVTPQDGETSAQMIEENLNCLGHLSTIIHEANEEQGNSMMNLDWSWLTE
Conditions: at 0.1 µM.

For assay [7], the target named is T2, Inhibitor of nuclear factor kappa-B kinase subunit alpha (Homo sapiens). Conditions: at 1 µM.
Assay [8] concerns the target T3, Inhibitor of nuclear factor kappa-B kinase subunit beta (Homo sapiens) (UniProt O14920).
T3 sequence (whole entry): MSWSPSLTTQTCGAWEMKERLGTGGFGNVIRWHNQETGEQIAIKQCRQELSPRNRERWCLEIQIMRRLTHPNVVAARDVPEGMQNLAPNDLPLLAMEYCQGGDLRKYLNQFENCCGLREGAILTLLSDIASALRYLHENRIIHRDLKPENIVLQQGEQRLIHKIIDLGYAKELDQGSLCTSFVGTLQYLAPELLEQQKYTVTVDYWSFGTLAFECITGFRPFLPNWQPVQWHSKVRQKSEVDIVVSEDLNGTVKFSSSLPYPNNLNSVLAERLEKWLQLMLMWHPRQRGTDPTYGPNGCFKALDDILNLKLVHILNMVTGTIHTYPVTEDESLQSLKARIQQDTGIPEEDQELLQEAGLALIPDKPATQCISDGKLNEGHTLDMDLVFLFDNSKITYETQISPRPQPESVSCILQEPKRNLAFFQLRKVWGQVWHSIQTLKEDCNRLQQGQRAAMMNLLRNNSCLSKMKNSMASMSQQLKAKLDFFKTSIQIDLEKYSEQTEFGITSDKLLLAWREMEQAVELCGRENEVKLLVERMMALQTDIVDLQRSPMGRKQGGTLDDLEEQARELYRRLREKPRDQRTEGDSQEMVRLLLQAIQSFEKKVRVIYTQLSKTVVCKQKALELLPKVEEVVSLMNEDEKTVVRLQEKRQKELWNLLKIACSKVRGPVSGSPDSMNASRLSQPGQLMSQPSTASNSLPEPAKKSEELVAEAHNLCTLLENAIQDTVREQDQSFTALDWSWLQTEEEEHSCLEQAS
The settings on record: at 0.1 µM.

Assay [9] has as its target T3, Inhibitor of nuclear factor kappa-B kinase subunit beta (Homo sapiens). Conditions: at 1 µM.
The target in assay [10] is T4, Inhibitor of nuclear factor kappa-B kinase subunit epsilon (Homo sapiens) (UniProt Q14164).
T4 sequence (whole entry): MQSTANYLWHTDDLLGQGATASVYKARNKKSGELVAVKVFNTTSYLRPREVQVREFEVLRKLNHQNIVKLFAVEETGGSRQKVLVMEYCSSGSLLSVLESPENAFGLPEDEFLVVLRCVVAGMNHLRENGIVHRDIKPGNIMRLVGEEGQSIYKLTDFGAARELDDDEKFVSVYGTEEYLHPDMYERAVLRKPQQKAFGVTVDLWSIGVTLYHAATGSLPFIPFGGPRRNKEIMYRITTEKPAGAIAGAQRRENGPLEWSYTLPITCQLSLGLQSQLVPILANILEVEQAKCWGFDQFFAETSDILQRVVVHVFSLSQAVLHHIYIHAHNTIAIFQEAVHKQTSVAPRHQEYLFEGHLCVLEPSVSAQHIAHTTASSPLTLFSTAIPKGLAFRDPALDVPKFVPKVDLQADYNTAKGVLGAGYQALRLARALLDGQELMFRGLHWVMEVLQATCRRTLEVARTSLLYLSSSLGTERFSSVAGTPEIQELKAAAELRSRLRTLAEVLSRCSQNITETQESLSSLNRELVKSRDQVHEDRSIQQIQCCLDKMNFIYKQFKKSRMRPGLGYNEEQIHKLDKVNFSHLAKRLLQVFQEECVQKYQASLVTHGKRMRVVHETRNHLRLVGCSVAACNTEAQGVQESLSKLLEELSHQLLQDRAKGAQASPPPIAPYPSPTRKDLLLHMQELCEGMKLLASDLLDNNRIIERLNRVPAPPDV
The settings on record: at 0.1 µM.

Assay [11] concerns the target T4, Inhibitor of nuclear factor kappa-B kinase subunit epsilon (Homo sapiens). The settings on record: at 1 µM.
The target in assay [12] is T5, Serine/threonine-protein kinase Nek1 (Homo sapiens) (UniProt Q96PY6).
T5 sequence (whole entry): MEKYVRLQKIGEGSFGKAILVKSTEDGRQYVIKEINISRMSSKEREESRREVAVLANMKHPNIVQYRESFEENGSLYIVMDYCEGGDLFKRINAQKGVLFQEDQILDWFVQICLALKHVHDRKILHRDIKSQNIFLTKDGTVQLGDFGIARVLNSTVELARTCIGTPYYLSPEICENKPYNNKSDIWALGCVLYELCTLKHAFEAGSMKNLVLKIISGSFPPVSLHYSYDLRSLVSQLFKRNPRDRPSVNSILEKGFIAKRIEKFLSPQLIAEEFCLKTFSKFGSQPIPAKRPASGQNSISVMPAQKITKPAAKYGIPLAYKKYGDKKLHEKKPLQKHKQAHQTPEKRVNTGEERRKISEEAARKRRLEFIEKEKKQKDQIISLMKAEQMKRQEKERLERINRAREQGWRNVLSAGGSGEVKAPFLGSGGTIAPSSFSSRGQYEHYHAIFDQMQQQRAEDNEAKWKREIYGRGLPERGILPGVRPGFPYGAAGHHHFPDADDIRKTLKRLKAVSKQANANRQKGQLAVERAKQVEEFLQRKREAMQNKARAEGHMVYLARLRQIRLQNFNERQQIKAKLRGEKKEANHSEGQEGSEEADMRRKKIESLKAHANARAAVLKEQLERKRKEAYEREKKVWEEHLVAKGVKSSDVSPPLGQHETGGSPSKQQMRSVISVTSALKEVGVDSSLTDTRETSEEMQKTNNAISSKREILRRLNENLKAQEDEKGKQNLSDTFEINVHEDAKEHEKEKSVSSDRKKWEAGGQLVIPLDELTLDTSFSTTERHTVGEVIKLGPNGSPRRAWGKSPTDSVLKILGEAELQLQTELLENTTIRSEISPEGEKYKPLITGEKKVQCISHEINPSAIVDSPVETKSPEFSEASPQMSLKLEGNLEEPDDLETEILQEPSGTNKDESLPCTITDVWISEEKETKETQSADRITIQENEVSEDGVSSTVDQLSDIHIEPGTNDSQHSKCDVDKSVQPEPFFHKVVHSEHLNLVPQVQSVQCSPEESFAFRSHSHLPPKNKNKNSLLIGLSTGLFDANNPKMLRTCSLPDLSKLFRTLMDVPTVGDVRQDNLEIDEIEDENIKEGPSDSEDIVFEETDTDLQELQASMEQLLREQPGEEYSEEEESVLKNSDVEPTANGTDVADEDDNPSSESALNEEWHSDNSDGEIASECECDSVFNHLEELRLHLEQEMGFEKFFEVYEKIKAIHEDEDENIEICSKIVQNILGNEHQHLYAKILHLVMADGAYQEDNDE
Conditions: at 0.1 µM.

In assay [13] the target is T5, Serine/threonine-protein kinase Nek1 (Homo sapiens). The settings on record: at 1 µM.
Assay [14] concerns the target T6, Serine/threonine-protein kinase Nek2 (Homo sapiens) (UniProt P51955).
T6 sequence (whole entry): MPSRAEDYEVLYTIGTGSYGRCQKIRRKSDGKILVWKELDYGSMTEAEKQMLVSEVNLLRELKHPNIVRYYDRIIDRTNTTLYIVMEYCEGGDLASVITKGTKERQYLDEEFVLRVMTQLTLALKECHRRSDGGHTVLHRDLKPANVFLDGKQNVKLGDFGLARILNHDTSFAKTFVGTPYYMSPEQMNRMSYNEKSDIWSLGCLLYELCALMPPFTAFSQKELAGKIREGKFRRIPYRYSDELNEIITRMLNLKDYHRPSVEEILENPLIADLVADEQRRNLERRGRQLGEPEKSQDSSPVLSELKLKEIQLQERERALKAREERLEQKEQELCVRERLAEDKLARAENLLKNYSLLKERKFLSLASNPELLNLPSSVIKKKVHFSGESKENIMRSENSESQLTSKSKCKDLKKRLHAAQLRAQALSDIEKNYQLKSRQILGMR
Conditions: at 0.1 µM.

Assay [15] has as its target T6, Serine/threonine-protein kinase Nek2 (Homo sapiens). The settings on record: at 1 µM.
The target of assay [16] is Serine/threonine-protein kinase Nek6 (Homo sapiens) (UniProt Q9HC98). The settings on record: at 0.1 µM.
For assay [17] the target is unchanged. The settings on record: at 1 µM.
Assay [18] has as its target Serine/threonine-protein kinase Nek7 (Homo sapiens) (UniProt Q8TDX7). The settings on record: at 0.1 µM.
The target is the same in assay [19]. The settings on record: at 1 µM.
The target of assay [20] is T7, Serine/threonine-protein kinase Nek9 (Homo sapiens) (UniProt Q8TD19).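 Also: reported value is the mean percent inhibition of NEK9.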
T7 sequence (whole entry): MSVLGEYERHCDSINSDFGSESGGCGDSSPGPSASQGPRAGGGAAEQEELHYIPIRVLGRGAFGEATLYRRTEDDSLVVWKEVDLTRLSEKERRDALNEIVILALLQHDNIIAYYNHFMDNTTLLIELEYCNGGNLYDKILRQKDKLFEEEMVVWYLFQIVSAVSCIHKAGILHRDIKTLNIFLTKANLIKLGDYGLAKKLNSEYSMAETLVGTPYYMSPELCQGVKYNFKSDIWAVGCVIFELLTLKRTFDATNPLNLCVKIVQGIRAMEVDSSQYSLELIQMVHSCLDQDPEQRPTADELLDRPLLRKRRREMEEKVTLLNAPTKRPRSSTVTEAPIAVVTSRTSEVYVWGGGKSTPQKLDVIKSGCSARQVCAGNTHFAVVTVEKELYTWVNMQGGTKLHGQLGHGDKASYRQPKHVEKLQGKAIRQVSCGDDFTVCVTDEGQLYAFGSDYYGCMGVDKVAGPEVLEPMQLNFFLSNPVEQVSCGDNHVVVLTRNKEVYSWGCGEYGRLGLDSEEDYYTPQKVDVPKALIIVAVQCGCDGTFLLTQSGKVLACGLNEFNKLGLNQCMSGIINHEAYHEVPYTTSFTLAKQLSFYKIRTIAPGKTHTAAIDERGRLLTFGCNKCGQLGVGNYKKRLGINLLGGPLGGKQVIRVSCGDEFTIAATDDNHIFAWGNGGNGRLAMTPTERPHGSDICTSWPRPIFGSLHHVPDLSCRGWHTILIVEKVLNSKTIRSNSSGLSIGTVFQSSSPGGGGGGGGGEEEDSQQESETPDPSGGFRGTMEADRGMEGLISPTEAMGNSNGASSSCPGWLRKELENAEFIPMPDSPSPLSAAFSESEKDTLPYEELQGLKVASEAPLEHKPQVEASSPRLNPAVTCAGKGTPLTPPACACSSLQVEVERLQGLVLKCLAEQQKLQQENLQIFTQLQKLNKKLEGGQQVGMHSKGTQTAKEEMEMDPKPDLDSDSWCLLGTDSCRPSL
Conditions: at 0.1 µM.

Serine/threonine-protein kinase Nek7 (Homo sapiens), sequence (Q8TDX7 whole entry, looked up): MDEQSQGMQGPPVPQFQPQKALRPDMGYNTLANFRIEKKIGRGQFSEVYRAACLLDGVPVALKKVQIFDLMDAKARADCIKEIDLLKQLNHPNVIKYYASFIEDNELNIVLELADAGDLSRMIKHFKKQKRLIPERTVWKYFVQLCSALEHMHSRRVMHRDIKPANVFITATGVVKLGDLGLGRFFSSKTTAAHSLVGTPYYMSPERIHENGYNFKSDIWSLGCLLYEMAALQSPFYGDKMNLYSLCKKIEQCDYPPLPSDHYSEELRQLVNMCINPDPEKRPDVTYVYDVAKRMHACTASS
Casein kinase II subunit alpha (Homo sapiens), sequence (P68400 whole entry, looked up): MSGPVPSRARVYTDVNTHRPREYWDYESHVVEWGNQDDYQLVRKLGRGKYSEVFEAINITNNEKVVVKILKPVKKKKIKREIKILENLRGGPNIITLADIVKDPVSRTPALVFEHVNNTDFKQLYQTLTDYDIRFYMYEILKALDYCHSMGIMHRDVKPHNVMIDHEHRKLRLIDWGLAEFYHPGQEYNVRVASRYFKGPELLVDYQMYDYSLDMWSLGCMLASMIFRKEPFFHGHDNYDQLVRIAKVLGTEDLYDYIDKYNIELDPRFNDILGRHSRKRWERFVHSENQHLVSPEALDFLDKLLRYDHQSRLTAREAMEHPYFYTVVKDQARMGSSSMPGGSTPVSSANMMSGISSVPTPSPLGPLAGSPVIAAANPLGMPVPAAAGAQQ
Serine/threonine-protein kinase Nek6 (Homo sapiens), sequence (Q9HC98 whole entry): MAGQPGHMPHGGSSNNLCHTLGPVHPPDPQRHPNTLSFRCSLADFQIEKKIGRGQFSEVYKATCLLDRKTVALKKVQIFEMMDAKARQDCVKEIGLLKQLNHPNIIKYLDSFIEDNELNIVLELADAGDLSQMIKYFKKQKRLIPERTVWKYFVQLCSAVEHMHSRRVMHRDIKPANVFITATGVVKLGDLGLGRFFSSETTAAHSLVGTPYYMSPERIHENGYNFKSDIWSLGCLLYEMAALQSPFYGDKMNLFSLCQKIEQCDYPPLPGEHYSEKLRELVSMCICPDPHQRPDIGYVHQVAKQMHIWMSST
Sphingosine kinase 1 (Homo sapiens), sequence (Q9NYA1 whole entry): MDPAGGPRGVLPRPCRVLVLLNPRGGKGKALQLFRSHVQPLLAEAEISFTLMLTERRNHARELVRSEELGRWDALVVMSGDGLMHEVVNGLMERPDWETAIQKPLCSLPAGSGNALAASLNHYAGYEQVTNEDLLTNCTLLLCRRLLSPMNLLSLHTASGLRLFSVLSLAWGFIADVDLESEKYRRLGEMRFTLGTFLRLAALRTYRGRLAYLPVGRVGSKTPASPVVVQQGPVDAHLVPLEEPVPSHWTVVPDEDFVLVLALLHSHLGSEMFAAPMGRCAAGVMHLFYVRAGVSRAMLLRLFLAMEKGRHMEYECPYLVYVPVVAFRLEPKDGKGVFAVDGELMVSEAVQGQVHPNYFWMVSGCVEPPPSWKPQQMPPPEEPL

A word on the inhibition: it is the drop in the measured response relative to a control, in per cent. Consider `CCOc1ccc2c(-c3ccnc(Nc4cc(OC)cc(C(F)(F)F)c4)n3)cnn2n1`, for which the inhibition in [1] is 1.71%; in assay [2], 4.25%; in assay [3] it was 0%; in assay [4], 4.76%; in assay [5], 15.3%; in assay [6], -1.77%. Further, the inhibition in assay [7] is 4.02%; in assay [8], -0.06%; in assay [9] it was -2.55%; in assay [10], 2.74%; in assay [11], 26.5%; in assay [12], 1.06%. Moreover, the inhibition in assay [13] is 2.42%; in assay [14], 1.26%; in [15] it was 0.94%; in assay [16] it was -0.49%; in [17], 1.7%; in [18] it was 2.79%. Besides, the results for the inhibition in [19] and in assay [20] were 2.42% and 3.87%, respectively.
